In publication PMC7862700, “An all-to-all approach to the identification of sequence-specific readers for epigenetic DNA modifications on cytosine”:

Key:
Assay in all cases: DAPPL (digital affinity profiling via proximity ligation, sequencing); 10 mM Tris-HCl pH 7.5, 50 mM NaCl, 1 mM DTT, 4% glycerol, room temperature, 30 min; GST-TFs on glutathione beads, 16-mer random dsDNA library, 0.1% formaldehyde crosslink after washing; high values mean tight binding
Details in all cases: protein: recombinant; tags: N-terminal GST; dsDNA, one strand shown
ELK1 = target: T1, ELK1 (Homo sapiens, UniProt P19419 1-428)
T1 sequence: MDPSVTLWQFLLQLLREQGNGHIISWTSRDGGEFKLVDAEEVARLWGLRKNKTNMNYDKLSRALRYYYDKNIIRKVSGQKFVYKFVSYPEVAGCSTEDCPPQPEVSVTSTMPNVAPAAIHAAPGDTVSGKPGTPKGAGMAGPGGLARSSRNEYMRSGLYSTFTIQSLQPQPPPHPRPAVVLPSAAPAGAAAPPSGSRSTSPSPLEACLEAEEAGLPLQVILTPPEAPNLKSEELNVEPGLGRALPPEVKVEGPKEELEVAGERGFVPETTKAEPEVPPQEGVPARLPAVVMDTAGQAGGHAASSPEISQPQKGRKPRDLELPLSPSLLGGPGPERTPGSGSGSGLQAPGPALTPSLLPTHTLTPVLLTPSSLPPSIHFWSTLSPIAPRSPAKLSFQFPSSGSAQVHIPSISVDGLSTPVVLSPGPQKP
Outline: (§1)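 GST fusions of human transcription factors were expressed in yeast and captured with glutathione beads. Once given DNA barcodes and pooled alongside a tag-only sample, they were incubated for 30 min at room temperature with 200 nmole of a random double-stranded 16-mer DNA library in Tris/NaCl/DTT/glycerol buffer, then washed, crosslinked (0.1% formaldehyde), proximity-ligated, PCR-amplified and sequenced on an Illumina NextSeq500. The binding signal of each hexamer is its read frequency for a factor divided by its frequency for the tag-only sample.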

GABPA = target: T2, GABPA (Homo sapiens, UniProt Q06546 1-454)
T2 sequence: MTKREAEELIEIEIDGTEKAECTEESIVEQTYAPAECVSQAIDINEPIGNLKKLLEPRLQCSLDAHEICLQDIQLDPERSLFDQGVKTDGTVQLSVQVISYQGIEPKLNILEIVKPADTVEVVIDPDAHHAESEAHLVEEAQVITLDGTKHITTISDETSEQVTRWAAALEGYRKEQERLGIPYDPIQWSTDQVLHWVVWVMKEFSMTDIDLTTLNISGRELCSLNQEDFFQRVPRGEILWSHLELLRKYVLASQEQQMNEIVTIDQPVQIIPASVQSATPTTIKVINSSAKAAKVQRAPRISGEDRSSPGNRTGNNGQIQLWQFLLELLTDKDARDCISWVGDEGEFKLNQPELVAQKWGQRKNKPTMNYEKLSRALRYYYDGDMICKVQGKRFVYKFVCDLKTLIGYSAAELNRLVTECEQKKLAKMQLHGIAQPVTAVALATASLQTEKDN
Outline: as §1

ERG = target: T3, ERG (Homo sapiens, UniProt P11308 1-479)
T3 sequence: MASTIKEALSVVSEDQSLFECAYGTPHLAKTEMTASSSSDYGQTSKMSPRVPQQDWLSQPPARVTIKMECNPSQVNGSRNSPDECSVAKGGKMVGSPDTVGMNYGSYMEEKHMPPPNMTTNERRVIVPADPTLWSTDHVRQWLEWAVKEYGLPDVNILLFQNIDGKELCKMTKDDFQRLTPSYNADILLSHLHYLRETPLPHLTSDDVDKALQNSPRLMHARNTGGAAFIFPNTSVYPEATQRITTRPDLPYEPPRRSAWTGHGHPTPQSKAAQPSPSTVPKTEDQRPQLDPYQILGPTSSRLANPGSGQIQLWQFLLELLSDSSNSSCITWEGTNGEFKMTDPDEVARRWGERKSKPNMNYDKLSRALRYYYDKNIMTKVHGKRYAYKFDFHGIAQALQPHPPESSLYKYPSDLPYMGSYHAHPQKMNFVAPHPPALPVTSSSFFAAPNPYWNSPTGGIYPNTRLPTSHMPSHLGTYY
Outline: as §1

ELF1 = ELF1 (Homo sapiens, UniProt P32519 1-619)
Outline: as §1

EHF = target: T4, EHF (Homo sapiens, UniProt Q9NZC4 1-300)
T4 sequence: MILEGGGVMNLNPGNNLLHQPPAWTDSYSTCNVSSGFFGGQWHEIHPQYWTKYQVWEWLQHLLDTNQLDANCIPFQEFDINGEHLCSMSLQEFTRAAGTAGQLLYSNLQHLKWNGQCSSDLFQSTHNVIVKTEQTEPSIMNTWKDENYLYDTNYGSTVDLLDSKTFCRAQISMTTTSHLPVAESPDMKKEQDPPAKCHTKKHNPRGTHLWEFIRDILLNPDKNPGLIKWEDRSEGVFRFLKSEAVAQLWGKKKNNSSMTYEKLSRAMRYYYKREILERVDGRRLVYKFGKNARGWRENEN
Outline: as §1

SPIB = SPIB (Homo sapiens, UniProt Q01892 1-262)
Outline: as §1

ELK3 = target: T5, ELK3 (Homo sapiens, UniProt P41970 1-407)
T5 sequence: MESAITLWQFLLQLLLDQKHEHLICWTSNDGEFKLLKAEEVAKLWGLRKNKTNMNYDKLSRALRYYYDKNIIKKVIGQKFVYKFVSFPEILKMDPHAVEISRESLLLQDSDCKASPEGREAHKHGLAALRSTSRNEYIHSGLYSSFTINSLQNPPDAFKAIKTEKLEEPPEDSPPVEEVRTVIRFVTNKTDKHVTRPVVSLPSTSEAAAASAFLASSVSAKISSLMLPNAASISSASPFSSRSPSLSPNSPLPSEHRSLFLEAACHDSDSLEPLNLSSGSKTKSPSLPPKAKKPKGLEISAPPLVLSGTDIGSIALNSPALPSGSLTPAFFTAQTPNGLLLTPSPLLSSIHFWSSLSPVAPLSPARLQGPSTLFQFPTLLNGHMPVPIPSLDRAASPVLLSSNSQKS
Outline: as §1

ETV5 = ETV5 (Homo sapiens, UniProt P41161 1-510)
Outline: as §1

SPIC = target: T6, SPIC (Homo sapiens, UniProt Q8N5J4 1-248)
T6 sequence: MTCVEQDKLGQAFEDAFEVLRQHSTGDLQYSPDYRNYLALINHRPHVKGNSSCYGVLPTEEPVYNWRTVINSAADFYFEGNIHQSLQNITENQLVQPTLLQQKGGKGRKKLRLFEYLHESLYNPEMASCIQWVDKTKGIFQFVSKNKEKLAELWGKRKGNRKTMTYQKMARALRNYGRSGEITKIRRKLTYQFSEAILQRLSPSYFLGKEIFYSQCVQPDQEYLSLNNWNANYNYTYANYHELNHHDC
Outline: as §1

ELF4 = ELF4 (Homo sapiens, UniProt Q99607 1-663)
Outline: as §1

Sequence of ETV5 (P41161 whole entry): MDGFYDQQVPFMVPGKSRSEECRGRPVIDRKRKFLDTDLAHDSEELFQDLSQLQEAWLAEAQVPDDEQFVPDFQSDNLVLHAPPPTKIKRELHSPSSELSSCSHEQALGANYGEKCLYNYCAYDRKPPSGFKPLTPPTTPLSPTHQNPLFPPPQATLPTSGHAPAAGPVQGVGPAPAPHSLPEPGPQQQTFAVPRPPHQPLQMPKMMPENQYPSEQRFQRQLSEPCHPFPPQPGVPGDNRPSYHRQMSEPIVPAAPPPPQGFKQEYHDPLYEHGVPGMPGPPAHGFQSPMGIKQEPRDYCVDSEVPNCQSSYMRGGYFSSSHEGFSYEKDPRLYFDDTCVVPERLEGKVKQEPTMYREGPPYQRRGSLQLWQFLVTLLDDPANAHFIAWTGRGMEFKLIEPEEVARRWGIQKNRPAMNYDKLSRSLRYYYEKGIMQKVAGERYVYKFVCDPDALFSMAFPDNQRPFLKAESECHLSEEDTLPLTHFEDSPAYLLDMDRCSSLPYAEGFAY
Sequence of ELF4 (Q99607 whole entry): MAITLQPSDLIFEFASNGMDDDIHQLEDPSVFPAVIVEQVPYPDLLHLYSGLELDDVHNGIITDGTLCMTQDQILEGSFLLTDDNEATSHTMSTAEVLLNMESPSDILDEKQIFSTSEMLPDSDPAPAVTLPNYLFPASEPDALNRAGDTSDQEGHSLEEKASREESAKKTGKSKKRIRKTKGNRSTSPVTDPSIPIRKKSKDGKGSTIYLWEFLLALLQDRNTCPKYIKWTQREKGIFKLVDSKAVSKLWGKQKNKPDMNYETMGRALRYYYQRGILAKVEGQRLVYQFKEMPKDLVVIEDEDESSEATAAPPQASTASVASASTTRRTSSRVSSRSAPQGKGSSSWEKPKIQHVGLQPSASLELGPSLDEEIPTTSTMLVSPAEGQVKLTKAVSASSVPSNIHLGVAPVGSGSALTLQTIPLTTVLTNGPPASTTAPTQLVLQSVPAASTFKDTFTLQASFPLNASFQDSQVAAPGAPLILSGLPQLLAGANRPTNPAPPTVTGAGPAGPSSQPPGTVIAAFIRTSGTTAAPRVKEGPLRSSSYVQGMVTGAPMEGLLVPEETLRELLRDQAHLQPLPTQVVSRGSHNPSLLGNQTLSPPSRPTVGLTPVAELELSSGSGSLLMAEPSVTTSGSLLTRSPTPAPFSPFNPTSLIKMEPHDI
Sequence of SPIB (Q01892 whole entry): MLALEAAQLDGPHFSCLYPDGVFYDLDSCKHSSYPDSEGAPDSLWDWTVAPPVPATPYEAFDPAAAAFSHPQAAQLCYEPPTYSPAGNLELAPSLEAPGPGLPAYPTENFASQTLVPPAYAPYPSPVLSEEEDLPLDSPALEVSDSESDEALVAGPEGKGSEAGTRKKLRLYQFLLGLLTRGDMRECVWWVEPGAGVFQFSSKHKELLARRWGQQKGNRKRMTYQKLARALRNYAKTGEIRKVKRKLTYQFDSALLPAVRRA
Sequence of ELF1 (P32519 whole entry): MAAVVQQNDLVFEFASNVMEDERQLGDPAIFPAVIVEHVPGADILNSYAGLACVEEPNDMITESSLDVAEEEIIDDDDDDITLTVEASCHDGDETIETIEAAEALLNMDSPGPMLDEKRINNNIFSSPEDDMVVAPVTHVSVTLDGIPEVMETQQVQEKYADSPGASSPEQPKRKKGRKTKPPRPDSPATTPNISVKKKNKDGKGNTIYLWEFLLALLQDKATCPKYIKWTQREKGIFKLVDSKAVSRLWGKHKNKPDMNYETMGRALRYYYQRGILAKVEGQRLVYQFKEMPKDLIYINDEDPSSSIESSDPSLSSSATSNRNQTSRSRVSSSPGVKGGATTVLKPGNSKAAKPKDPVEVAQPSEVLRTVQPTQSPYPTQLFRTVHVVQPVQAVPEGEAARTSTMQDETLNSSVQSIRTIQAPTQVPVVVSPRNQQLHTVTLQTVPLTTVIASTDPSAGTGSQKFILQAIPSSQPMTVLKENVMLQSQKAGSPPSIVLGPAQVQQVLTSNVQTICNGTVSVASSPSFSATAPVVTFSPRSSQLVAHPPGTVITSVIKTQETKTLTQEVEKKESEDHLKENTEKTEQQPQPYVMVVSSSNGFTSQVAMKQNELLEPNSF

Sequence: CAAACA
- binding signal (ELK1): 1.15 fold enrichment (6-mer frequency, TF over GST control)
- binding signal (GABPA): 1.18 fold enrichment (6-mer frequency, TF over GST control)
- binding signal (ERG): 1.18 fold enrichment (6-mer frequency, TF over GST control)
- binding signal (ELF1): 1.08 fold enrichment (6-mer frequency, TF over GST control)
- binding signal (EHF): 1.09 fold enrichment (6-mer frequency, TF over GST control)
- binding signal (SPIB): 1.13 fold enrichment (6-mer frequency, TF over GST control)
- binding signal (ELK3): 1.17 fold enrichment (6-mer frequency, TF over GST control)
- binding signal (ETV5): 1.13 fold enrichment (6-mer frequency, TF over GST control)
- binding signal (SPIC): 1.14 fold enrichment (6-mer frequency, TF over GST control)
- binding signal (ELF4): 1.14 fold enrichment (6-mer frequency, TF over GST control)
